# PubChem BioAssay (EPA / NIEHS)
# The source holds several records for some structures; these can differ, active in one and inactive in another. Calls of active or inactive are those of the source. Rule for the calls: active = hit-call score of the fitted dose curve at least 0.9, where 1 is the maximum; inactive = score below 0.9.
# Columns and labels:
# [1] = read-out: Monokine induced gamma interferon (MIG), CXCL9 (gene 4283); assay: BSK_hDFCGF_MIG: BioMAP Diversity Plus: hDFCGF Assay for Monokine induced gamma interferon (MIG) Biomarker Activity (AID 2283063); conditions: primary human foreskin fibroblasts; actives raise or lower the signal
# Procedure, shortened: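 Fibroblasts (human foreskin, primary) dosed, 24 h, MIG by ELISA; fit bidirectional vs DMSO.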
# [2] = read-out: Matrix Metallopeptidase 1 (MMP1), MMP1 (gene 4312); assay: BSK_hDFCGF_MMP1: BioMAP Diversity Plus: hDFCGF Assay for Matrix Metallopeptidase 1 (MMP1) Biomarker Activity (AID 2283064); conditions: primary human foreskin fibroblasts; actives raise or lower the signal
# Procedure, shortened: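 ELISA read-out of MMP1 from human foreskin fibroblasts (primary skin cells), 24 h post-dose. Gain or loss of signal was fitted bidirectionally versus DMSO negative control; cytotoxicity was checked by SRB in parallel cultures.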
# [3] = read-out: Vascular cell adhesion molecule 1 (VCAM1), VCAM1 (gene 7412); assay: BSK_hDFCGF_VCAM1: BioMAP Diversity Plus: hDFCGF Assay for Vascular cell adhesion molecule 1 (VCAM1) Biomarker Activity (AID 2283065); conditions: primary human foreskin fibroblasts; actives raise or lower the signal;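 for AC50: VCAM-1 protein level quantified by ELISA after 24 h chemical exposure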
# Procedure, shortened: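 ELISA read-out of VCAM-1 on human skin fibroblasts, 24 h post-dose; gain or loss of signal fitted bidirectionally against DMSO baseline.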
# [4] = read-out: Plasminogen activator inhibitor-1 (PAI1), SERPINE1 (gene 5054); assay: BSK_hDFCGF_PAI1: BioMAP Diversity Plus: hDFCGF Assay for Plasminogen activator inhibitor-1 (PAI1) Biomarker Activity (AID 2283066); conditions: primary human foreskin fibroblasts; actives raise or lower the signal
# Procedure, shortened: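 Fibroblasts from human foreskin were treated with test chemical. After 24 h, PAI-1 was measured by ELISA. Activity was fitted in both directions relative to DMSO.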
# [5] = read-out: Intercellular Adhesion Molecule 1 (ICAM1), ICAM1 (gene 3383); assay: BSK_KF3CT_ICAM1: BioMAP Diversity Plus: KF3CT Assay for Intercellular Adhesion Molecule 1 (ICAM1) Biomarker Activity (AID 2283067); conditions: primary human keratinocytes with fibroblasts; actives raise or lower the signal
# Procedure, shortened: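 ELISA readout of ICAM-1; KF3CT human skin co-culture (keratinocytes + foreskin fibroblasts), 24 h post-dose; gain/loss fit vs DMSO baseline.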
# [6] = read-out: Interferon-gamma inducible Protein 10 (IP10), CXCL10 (gene 3627); assay: BSK_KF3CT_IP10: BioMAP Diversity Plus: KF3CT Assay for Interferon-gamma inducible Protein 10 (IP10) Biomarker Activity (AID 2283068); conditions: primary human keratinocytes with fibroblasts; actives raise or lower the signal
# Procedure, shortened: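 Signal is secreted/surface IP-10 by ELISA in a human primary skin co-culture of keratinocytes and foreskin fibroblasts, taken 24 h post-dosing; DMSO served as negative control.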
# [7] = BSK_KF3CT_SRB: Viability Assessment in the BioMAP Diversity Plus: KF3CT Assay (AID 2283069); conditions: primary human keratinocytes with fibroblasts;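 note: total protein by sulforhodamine B staining as a cytotoxicity measure; read 24 h after compound addition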
# Procedure, shortened: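 SRB read-out at 560 nm (0.1% stain, TCA-fixed cells) gauges overt cytotoxicity in a human skin keratinocyte–fibroblast co-culture 24 h post-dosing. Signal change was fitted bidirectionally relative to DMSO control.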
# [8] = read-out: TIMP metallopeptidase inhibitor 2 (TIMP2), TIMP2 (gene 7077); assay: BSK_KF3CT_TIMP2: BioMAP Diversity Plus: KF3CT Assay for TIMP metallopeptidase inhibitor 2 (TIMP2) Biomarker Activity (AID 2283071); conditions: primary human keratinocytes with fibroblasts; actives raise or lower the signal
# Procedure, shortened: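 Chemicals were dosed onto human skin primary co-cultures of keratinocytes and foreskin fibroblasts, and TIMP-2 was measured by ELISA after 24 hours. Activity in either direction was fitted relative to DMSO.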
# [9] = read-out: Interleukin-1 alpha (IL1a), IL1A (gene 3552); assay: BSK_KF3CT_IL1a: BioMAP Diversity Plus: KF3CT Assay for Interleukin-1 alpha (IL1a) Biomarker Activity (AID 2283070); conditions: primary human keratinocytes with fibroblasts; actives raise or lower the signal
# Procedure, shortened: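 Primary skin co-culture (keratinocytes, foreskin fibroblasts), 24 h exposure; ELISA for IL-1a; bidirectional curve fit vs DMSO.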
smiles,measurement,setting,value
CC(C)(c1ccc(O)cc1)c1ccc(O)cc1,outcome,[1],inactive
same,outcome,[2],inactive
same,AC50,[3],8.38 µM (active)
same,outcome,[3],inactive
same,outcome,[4],inactive
same,outcome,[5],inactive
same,outcome,[6],inactive
same,outcome,[7],inactive
same,outcome,[8],inactive
COc1nc(C)nc(NC(=O)NS(=O)(=O)c2ccccc2OCCCl)n1,outcome,[1],inactive
same,outcome,[2],inactive
same,outcome,[3],inactive
same,outcome,[4],inactive
same,outcome,[5],inactive
same,outcome,[6],inactive
same,outcome,[7],inactive
same,outcome,[8],inactive
O=C(c1ccc(O)cc1O)c1ccc(O)cc1O,outcome,[1],inactive
same,outcome,[2],inactive
same,outcome,[3],inactive
same,outcome,[4],inactive
same,outcome,[5],inactive
same,outcome,[6],inactive
same,outcome,[7],inactive
same,outcome,[8],inactive
C#C[C@]1(O)CC[C@H]2[C@@H]3CCC4=CC(=O)CC[C@@H]4[C@H]3CC[C@@]21CC,outcome,[1],inactive
same,outcome,[2],inactive
same,outcome,[3],inactive
same,outcome,[4],inactive
same,outcome,[5],inactive
same,outcome,[6],inactive
same,outcome,[7],inactive
same,outcome,[8],inactive
CC(C)(C)[C@@H](O)[C@@H](Cc1ccc(Cl)cc1)n1cncn1,outcome,[1],inactive
same,AC50,[2],1.42 µM (active)
same,outcome,[3],inactive
same,outcome,[4],inactive
same,outcome,[5],inactive
same,outcome,[6],inactive
same,outcome,[7],inactive
same,outcome,[9],inactive
same,outcome,[8],inactive
CCN(CC)C(=O)c1cccc(C)c1,outcome,[1],inactive
same,outcome,[2],inactive
same,outcome,[3],inactive
same,outcome,[4],inactive
same,outcome,[5],inactive
same,outcome,[6],inactive
same,outcome,[7],inactive
same,outcome,[9],inactive
same,outcome,[8],inactive
O=C(c1ccccc1)C1CCCCC1,outcome,[1],inactive
same,outcome,[2],inactive
same,outcome,[3],inactive
same,outcome,[4],inactive
same,outcome,[5],inactive
same,outcome,[6],inactive
same,outcome,[7],inactive
same,outcome,[9],inactive
same,outcome,[8],inactive
c1ccc2[nH]c(-c3cscn3)nc2c1,outcome,[1],inactive
same,outcome,[2],inactive
same,outcome,[3],inactive
same,outcome,[4],inactive
same,outcome,[5],inactive
same,outcome,[6],inactive
same,outcome,[7],inactive
same,outcome,[8],inactive
CCC(O)=C1C(=O)CC(C(=O)O)CC1=O (configuration not stated),outcome,[1],inactive
same,outcome,[2],inactive
same,outcome,[3],inactive
same,outcome,[4],inactive
same,outcome,[5],inactive
same,outcome,[6],inactive
same,outcome,[7],inactive
same,outcome,[9],inactive
same,outcome,[8],inactive
CCCCCOC(=O)COc1cc(N2C(=O)C3=C(CCCC3)C2=O)c(F)cc1Cl,AC50,[1],4.64 µM (active)
same,outcome,[2],inactive
same,AC50,[3],14 µM (active)
same,outcome,[4],inactive
same,outcome,[5],inactive
same,AC50,[6],31.9 µM (active)
same,outcome,[7],inactive
same,outcome,[9],inactive
same,AC50,[8],13.4 µM (active)
CCCCOCCOCCOCc1cc2c(cc1CCC)OCO2,outcome,[1],inactive
same,AC50,[2],3.97 µM (active)
same,outcome,[3],inactive
same,outcome,[4],inactive
same,outcome,[5],inactive
same,outcome,[6],inactive
same,outcome,[7],inactive
same,outcome,[9],inactive
same,outcome,[8],inactive
CCCN(CCC)c1c([N+](=O)[O-])cc(C(F)(F)F)c(N)c1[N+](=O)[O-],AC50,[1],35.9 µM (active)
same,AC50,[2],35.5 µM (active)
same,AC50,[3],26.9 µM (active)
same,AC50,[4],20 µM (active)
same,AC50,[5],36 µM (active)
same,AC50,[6],34.7 µM (active)
same,AC50,[7],31.3 µM (active)
same,AC50,[8],30.6 µM (active)
CCOC(=O)NCCOc1ccc(Oc2ccccc2)cc1,outcome,[1],inactive
same,outcome,[2],inactive
same,outcome,[3],inactive
same,outcome,[4],inactive
same,outcome,[5],inactive
same,outcome,[6],inactive
same,outcome,[7],inactive
same,outcome,[9],inactive
same,outcome,[8],inactive
C=CCOC(Cn1ccnc1)c1ccc(Cl)cc1Cl (configuration not stated),outcome,[1],inactive
same,outcome,[2],inactive
same,outcome,[3],inactive
same,AC50,[4],13.9 µM (active)
same,outcome,[5],inactive
same,AC50,[6],5.07 µM (active)
same,outcome,[7],inactive
same,outcome,[8],inactive
CCCOC(=O)c1ccc(C(=O)OCCC)nc1,outcome,[1],inactive
same,outcome,[2],inactive
same,outcome,[3],inactive
same,outcome,[4],inactive
same,outcome,[5],inactive
same,outcome,[6],inactive
same,outcome,[7],inactive
same,outcome,[8],inactive
OB(O)O,outcome,[1],inactive
same,outcome,[2],inactive
same,outcome,[3],inactive
same,outcome,[4],inactive
same,outcome,[5],inactive
same,outcome,[6],inactive
same,outcome,[7],inactive
same,outcome,[8],inactive
C[C@]12CC[C@@H]3c4ccc(O)cc4C[C@@H](CCCCCCCCCS(=O)CCCC(F)(F)C(F)(F)F)[C@H]3[C@@H]1CC[C@@H]2O (some centres not stated),outcome,[1],inactive
same,outcome,[2],inactive
same,outcome,[3],inactive
same,AC50,[4],1.64 µM (active)
same,outcome,[5],inactive
same,outcome,[6],inactive
same,outcome,[7],inactive
same,outcome,[8],inactive
CCCCOC(=O)[C@@H](C)Oc1ccc(Oc2ccc(C(F)(F)F)cn2)cc1,outcome,[1],inactive
same,outcome,[2],inactive
same,outcome,[3],inactive
same,outcome,[4],inactive
same,outcome,[5],inactive
same,outcome,[6],inactive
same,outcome,[7],inactive
same,outcome,[8],inactive
CCOC(=O)[C@H](C)Oc1ccc(Oc2nc3ccc(Cl)cc3o2)cc1,outcome,[1],inactive
same,outcome,[2],inactive
same,outcome,[3],inactive
same,outcome,[4],inactive
same,outcome,[5],inactive
same,AC50,[6],25.3 µM (active)
same,outcome,[7],inactive
same,outcome,[8],inactive
COCCO,outcome,[1],inactive
same,outcome,[2],inactive
same,outcome,[3],inactive
same,outcome,[4],inactive
same,outcome,[5],inactive
same,outcome,[6],inactive
same,outcome,[7],inactive
same,outcome,[8],inactive
CCNc1nc(N)nc(Cl)n1,outcome,[1],inactive
same,outcome,[2],inactive
same,outcome,[3],inactive
same,outcome,[4],inactive
same,outcome,[5],inactive
same,outcome,[6],inactive
same,outcome,[7],inactive
same,outcome,[8],inactive
CCC(C)OC(=O)N1CCCCC1CCO (configuration not stated),outcome,[1],inactive
same,outcome,[2],inactive
same,outcome,[3],inactive
same,outcome,[4],inactive
same,outcome,[5],inactive
same,outcome,[6],inactive
same,outcome,[7],inactive
same,outcome,[8],inactive
CCCCC(CC)COC(=O)c1ccccc1C(=O)O (configuration not stated),AC50,[1],13.8 µM (active)
same,outcome,[2],inactive
same,AC50,[3],10.2 µM (active)
same,outcome,[4],inactive
same,outcome,[5],inactive
same,outcome,[6],inactive
same,outcome,[7],inactive
same,outcome,[9],inactive
same,outcome,[8],inactive
CC(=O)[C@H]1CC[C@H]2[C@@H]3CCC4=CC(=O)CC[C@]4(C)[C@H]3CC[C@]12C,outcome,[1],inactive
same,outcome,[2],inactive
same,outcome,[3],inactive
same,outcome,[4],inactive
same,outcome,[5],inactive
same,outcome,[6],inactive
same,outcome,[7],inactive
same,outcome,[8],inactive
COC(=O)c1cccc(C)c1S(=O)(=O)NC(=O)Nc1nc(OCC(F)(F)F)nc(N(C)C)n1,outcome,[1],inactive
same,outcome,[2],inactive
same,outcome,[3],inactive
same,outcome,[4],inactive
same,outcome,[5],inactive
same,outcome,[6],inactive
same,outcome,[7],inactive
same,outcome,[8],inactive
O=C(O)c1ccccc1,outcome,[1],inactive
same,outcome,[2],inactive
same,outcome,[3],inactive
same,outcome,[4],inactive
same,outcome,[5],inactive
same,outcome,[6],inactive
same,outcome,[7],inactive
same,outcome,[8],inactive
CCOC(=O)C(C)Oc1ccc(Oc2cnc3cc(Cl)ccc3n2)cc1 (configuration not stated),outcome,[1],inactive
same,outcome,[2],inactive
same,outcome,[3],inactive
same,outcome,[4],inactive
same,outcome,[5],inactive
same,outcome,[6],inactive
same,outcome,[7],inactive
same,outcome,[8],inactive
COC(=O)c1ccccc1S(=O)(=O)NC(=O)Nc1nc(OC(F)F)cc(OC(F)F)n1,outcome,[1],inactive
same,outcome,[2],inactive
same,outcome,[3],inactive
same,outcome,[4],inactive
same,outcome,[5],inactive
same,outcome,[6],inactive
same,outcome,[7],inactive
same,outcome,[8],inactive
C[C@]12C[C@H](O)[C@H]3[C@@H](CCC4=CC(=O)CC[C@@]43C)[C@@H]1CC[C@@H]2C(=O)CO,outcome,[1],inactive
same,AC50,[2],1.4 µM (active)
same,outcome,[3],inactive
same,outcome,[4],inactive
same,outcome,[5],inactive
same,outcome,[6],inactive
same,outcome,[7],inactive
same,outcome,[8],inactive
CCN(Cc1c(F)cccc1Cl)c1c([N+](=O)[O-])cc(C(F)(F)F)cc1[N+](=O)[O-],AC50,[1],20 µM (active)
same,AC50,[2],9.24 µM (active)
same,outcome,[3],inactive
same,outcome,[4],inactive
same,outcome,[5],inactive
same,AC50,[6],2.54 µM (active)
same,outcome,[7],inactive
same,outcome,[8],inactive
COC(=O)CSc1cc(N=c2sc(=O)n3n2CCCC3)c(F)cc1Cl,outcome,[1],inactive
same,outcome,[2],inactive
same,outcome,[3],inactive
same,outcome,[4],inactive
same,outcome,[5],inactive
same,outcome,[6],inactive
same,outcome,[7],inactive
same,outcome,[8],inactive
